Hits are enriched below; roughly 21% of the tested compounds scored in any of these assays.
Shiga toxin inh: A qHTS for Small Molecule Inhibitors of Shiga Toxin. Vero cells, Shiga toxin protein synthesis inhibition reporter. inhibition, % at 38.7 µM. 9.2% of 290,000 active; in the data active means inhibition mostly above about 28%, no sharp cut-off; inactive means mostly below about 43%; further: 0% is about no effect
Pf growth 48h: Primary qHTS for delayed death inhibitors of the malarial parasite plastid, 48 hour incubation. Potency, µM (highest dose often 28.7 µM), inactives show at the highest dose activity change, negative = inhibition, most hits filed as inhibitors. P. falciparum luciferase growth in erythrocytes, 48 h. 5.9% of 310,000 active; further: potency means the concentration at half of the fitted maximal effect; on the % scale 0 is the no-effect control and ±100 the full control effect
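Firefly luciferase activity from engineered P. falciparum reports growth; inhibitors lower the luminescent signal. Cultures contained 2% hematocrit erythrocytes at 0.1% final parasitemia.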
Pf growth 96h: Primary qHTS for delayed death inhibitors of the malarial parasite plastid, 96 hour incubation; Potency, µM (highest dose often 28.7 µM), without a hit: at the highest dose activity change, negative = inhibition, actives largely listed as inhibitors; 6.9% of 320,000 active; P. falciparum luciferase reporter growth, 96 h; AID 504834, 2011; further: potency means the concentration at half of the fitted maximal effect; on the % scale 0 is the no-effect control and ±100 the full control effect
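Infected RBCs, 2% Hct / 0.05% parasitemia final; luciferase-reporter P. falciparum; cpd 96 h, 37 C, 5% CO2; luciferase detection reagent; luminescence.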
CHX counter: Cycloheximide Counterscreen for Small Molecule Inhibitors of Shiga Toxin; cell reporter, cycloheximide protein synthesis inhibition counterscreen; max response, %; 12% of 300,000 active; in the data active means max response mostly above about 13%, no sharp cut-off; inactive means mostly below about 14%; further: read at 38.3 µM for the half of the compounds with a filed dose; 0% is about no effect
NS1 function inh: qHTS Assay for Inhibitors of Influenza NS1 Protein Function; Potency, µM (titrated, usually from 46.1 µM), inactives show at the top dose activity, positive = more growth; 0.4% of 270,000 active; calls by dose curve; further: potency means the concentration at half of the fitted maximal effect; actives are rising curves; nearly all actives have a fitted effect of over 50% in size
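S. cerevisiae expressing influenza A NS1, grown in glucose, washed, then diluted 1:100 into pH 6.0 -URA galactose medium with 23 nl compound. Growth recovery read as OD600; NS1-free strain serves as control.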
Sm TGR inh: qHTS Assay for the Inhibitors of Schistosoma Mansoni Peroxiredoxins | Schistosoma mansoni thioredoxin glutathione reductase (TGR), Q962Y6 | purified TGR, DTNB reduction, TNB absorbance 405 nm | Potency, µM (titrated, usually from 114 µM), inactives show at the highest dose activity change, negative = inhibition, hits mostly inhibitors | 3% of 360,000 active | AID 485364, 2010; further: potency means the concentration at half of the fitted maximal effect; on the % scale 0 is the no-effect control and ±100 the full control effect; nearly all actives have a fitted effect of over 60% in size
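Kinetic colorimetric format: TGR-catalysed, NADPH-driven DTNB reduction monitored via TNB absorbance. Enzyme dispensed at 20 nM; compound exposure 15 min at room temperature before reaction start.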
An asterisk follows results filed as active; u = inconclusive; x = not tested or not shown; + = active, no number. Unless noted, the call rests on the fitted dose curve; in most records, active means well fitted curve in the direction sought with a large enough effect; inconclusive means small, poorly fitted or top-dose-only effect, or another doubt; inactive means no such curve, though single readings can be large; an effect the other way counts as inactive or inconclusive.

SMILES	Shiga toxin inh	Pf growth 48h	Pf growth 96h	CHX counter	NS1 function inh	Sm TGR inh
O=C(NCCN1C(=O)C2C3C=CC(C3)C2C1=O)Nc1ccccc1 (stereo not given)	9	x	u	20	-9%	u
Brc1cc(Cc2nnc(-c3ccccc3)o2)c(Br)s1	24	u	15%	14*	-7%	0%
Cc1ccc(C(=O)CCC(=O)O)cc1	-12	x	17%	-4	2%	u
S=C(Nc1ccc2cn[nH]c2c1)Nc1ccc(Cl)cc1Cl	47	15%	15%	18*	0%	x
O=S(=O)(c1ccccc1)N1CCN(Cc2cc3c(cc2Br)OCCO3)CC1	x	u	u	x	x	7%
O=c1c2c3c(sc2nc2n1CCC2)CCCC3	27	-6%	u	17	-2%	-4%
Cc1cc2ncn(C(=O)N3CCCCCC3)c2cc1C	+	53%	7.4µM*	19*	3%	u
Cc1ccc(NC(=O)COC(=O)Cc2csc(-c3ccc(Cl)cc3)n2)cc1C	+	-3%	19%	23*	-16%	5%
Cc1ccc(-c2noc(CN3C(C)CCCC3C)n2)cc1 (stereo not given)	-1	u	u	22*	-8%	u
COc1ccc(CC(=O)Nc2ccc(S(=O)(=O)Nc3nccs3)cc2)cc1	-9	2%	21%	-4	15%	0%
Cc1ccc(-c2nc3ccccc3[nH]2)cc1NC(=O)c1sc2cc(Cl)ccc2c1Cl	54	3.3µM*	u	20*	-23%	3%
O=C(CS(=O)(=O)c1ccccc1)Nc1ccc(Br)cn1	26*	30%	28%	19*	-17%	-4%
Nc1ccc(C23CC4CC(CC(CO)(C4)C2)C3)cc1	12	-4%	u	19*	u	13%
CCOc1ccc(S(=O)(=O)N2CCCCC2)cc1NC(=O)Cc1cccs1	x	u	u	x	x	-4%
COc1ccc2oc(=O)cc(CN3CCN(Cc4ccc(OC)c(OC)c4OC)CC3)c2c1	4	u	6%	-2	0%	-14%
COc1ccc(CN(C)C(C)C(=O)Nc2ccc(S(=O)(=O)N3CCOCC3)cc2)c(OC)c1 (stereo not given)	-3	u	u	10	x	-19%
O=C(CCS(=O)(=O)c1ccccc1)Nc1ncc([N+](=O)[O-])s1	6	u	-3%	-1	-25%	45µM*
Cc1c(Cl)cccc1NC(=O)CNC(=O)c1ccccc1F	9	18%	-4%	-1	-1%	6%
COc1ccc(-c2nc(CS(=O)CC(=O)NC3CCCCC3)c(C)o2)cc1OC (stereo not given)	1	u	u	12	4%	35µM*
Cc1cc(C(=O)N/N=C/c2sccc2C)no1	43*	61%	43%	27*	1%	-6%
COc1ccc(OCc2cc(C(=O)N(Cc3nccn3C)C(C)C)no2)c2ccccc12	47*	-15%	-3%	43*	-29%	-26%
COc1ccc(N=C2CCS(=O)(=O)c3sccc32)cc1	72	39%	30%	41*	2%	x
NC(=S)Nc1cccc(F)c1	-9	33%	11%	-2	2%	4%
CC1CCN(S(=O)(=O)c2ccc(C(=O)Nc3nnc(-c4ccco4)o3)cc2)CC1	-14	u	15µM*	-3	-2%	0%
COc1ccc(CN(C(=O)CN2C(=O)COc3ccccc32)C2CCCC2)c(OC)c1	6	u	x	-3	-12%	5%
CCSc1nc2sc3c(c2c(=O)n1-c1ccc(OC)cc1)CCN(C)C3	-13	u	u	-2	-3%	5%
